In PubChem BioAssay (NCI):
The panel holds about 83,000 compounds, 20% with a hit somewhere; the sample as a whole holds those more often.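 The endpoint reported here, percent growth, reads 100 for growth as untreated, 0 for no net growth and -100 for all cells dead.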 Values without a mark were called inactive. The source made the active and inactive calls. The calls were made as follows: active = growth percent below 10; inactive = the rest.

Experiments:
Assay in all cases: NCI-60 one-dose screen, 48 h (100 = growth as untreated, 0 = no growth, -100 = all killed)
Details in all cases: 10 µM unless noted
SK-MEL-2 melanoma = system: SK-MEL-2 melanoma
EKVX NSCLC = system: EKVX NSCLC
SN12C renal = system: SN12C renal
UO-31 renal = system: UO-31 renal
TK-10 renal = system: TK-10 renal
ACHN renal = system: ACHN renal
CAKI-1 renal = system: CAKI-1 renal
A498 renal = system: A498 renal
CCRF-CEM leukemia = system: CCRF-CEM leukemia
MOLT-4 leukemia = system: MOLT-4 leukemia
SR leukemia = system: SR leukemia
RPMI-8226 leukemia = system: RPMI-8226 leukemia
OVCAR-8 ovarian = system: OVCAR-8 ovarian
OVCAR-5 ovarian = system: OVCAR-5 ovarian
OVCAR-4 ovarian = system: OVCAR-4 ovarian
SK-OV-3 ovarian = system: SK-OV-3 ovarian
IGROV1 ovarian = system: IGROV1 ovarian
OVCAR-3 ovarian = system: OVCAR-3 ovarian
HS 578T breast = system: HS 578T breast
NCI/ADR-RES ovarian = system: NCI/ADR-RES ovarian

## O=C1CCC(C(=O)N/N=C/c2ccc([N+](=O)[O-])cc2)N1 (stereo not given)
SK-MEL-2 melanoma
  growth: 102%
EKVX NSCLC
  growth: 102%
SN12C renal
  growth: 103%
UO-31 renal
  growth: 83.4%
TK-10 renal
  growth: 93%
ACHN renal
  growth: 101%
CAKI-1 renal
  growth: 93%
A498 renal
  growth: 106%
CCRF-CEM leukemia
  growth: 97%
MOLT-4 leukemia
  growth: 102%
SR leukemia
  growth: 113%
RPMI-8226 leukemia
  growth: 100%
OVCAR-8 ovarian
  growth: 101%
OVCAR-5 ovarian
  growth: 105%
OVCAR-4 ovarian
  growth: 104%
SK-OV-3 ovarian
  growth: 105%
IGROV1 ovarian
  growth: 100%
OVCAR-3 ovarian
  growth: 105%
HS 578T breast
  growth: 98.8%
NCI/ADR-RES ovarian
  growth: 103%

## CC(C)=CCC[C@](C)(O)C1CC[C@]2(C)[C@@H]1CC[C@@H]1[C@@]3(C)CC/C(=N\OCCC#N)C(C)(C)[C@@H]3CC[C@]12C (stereo not given in full)
SK-MEL-2 melanoma
  growth: 100%
EKVX NSCLC
  growth: 72.4%
SN12C renal
  growth: 80%
UO-31 renal
  growth: 60.5%
TK-10 renal
  growth: 105%
ACHN renal
  growth: 90.3%
CAKI-1 renal
  growth: 77.5%
A498 renal
  growth: 72.8%
CCRF-CEM leukemia
  growth: 75.8%
MOLT-4 leukemia
  growth: 77.5%
SR leukemia
  growth: 61.6%
RPMI-8226 leukemia
  growth: 36%
OVCAR-8 ovarian
  growth: 85.1%
OVCAR-5 ovarian
  growth: 99.1%
OVCAR-4 ovarian
  growth: 79.9%
SK-OV-3 ovarian
  growth: 84.3%
IGROV1 ovarian
  growth: 97.4%
OVCAR-3 ovarian
  growth: 93.2%
HS 578T breast
  growth: 92.9%
NCI/ADR-RES ovarian
  growth: 97.7%

## COc1ccc(Nc2nc(Nc3cc(C)[nH]n3)c3cc(OC)c(OC)cc3n2)cc1
SK-MEL-2 melanoma
  growth: -68.6% [20 µM] (active)
EKVX NSCLC
  growth: -79.5% [20 µM] (active)
SN12C renal
  growth: -90.4% [20 µM] (active)
UO-31 renal
  growth: -100% [20 µM] (active)
TK-10 renal
  growth: -86.6% [20 µM] (active)
ACHN renal
  growth: -100% [20 µM] (active)
CAKI-1 renal
  growth: -100% [20 µM] (active)
A498 renal
  growth: -98.7% [20 µM] (active)
CCRF-CEM leukemia
  growth: -38.9% [20 µM] (active)
MOLT-4 leukemia
  growth: -57.1% [20 µM] (active)
SR leukemia
  growth: 0.87% [20 µM] (active)
RPMI-8226 leukemia
  growth: -50.4% [20 µM] (active)
OVCAR-8 ovarian
  growth: -31.2% [20 µM] (active)
OVCAR-5 ovarian
  growth: -98% [20 µM] (active)
OVCAR-4 ovarian
  growth: -83.9% [20 µM] (active)
SK-OV-3 ovarian
  growth: -96.2% [20 µM] (active)
IGROV1 ovarian
  growth: -88.8% [20 µM] (active)
OVCAR-3 ovarian
  growth: -63.1% [20 µM] (active)
HS 578T breast
  growth: -63.1% [20 µM] (active)
NCI/ADR-RES ovarian
  growth: -63.7% [20 µM] (active)

## COc1ccc(/C(C)=C(\c2ccc(Cl)cc2)c2ccc(OCCCN(C)C)cc2)cc1
SK-MEL-2 melanoma
  growth: 90.4%
EKVX NSCLC
  growth: 88.6%
SN12C renal
  growth: 79.9%
UO-31 renal
  growth: 64.5%
TK-10 renal
  growth: 94.7%
ACHN renal
  growth: 91.9%
CAKI-1 renal
  growth: 67.1%
A498 renal
  growth: 93.4%
CCRF-CEM leukemia
  growth: 53.1%
MOLT-4 leukemia
  growth: 55.8%
SR leukemia
  growth: 0.701% (active)
RPMI-8226 leukemia
  growth: 25.6%
OVCAR-8 ovarian
  growth: 85%
OVCAR-5 ovarian
  growth: 83.4%
OVCAR-4 ovarian
  growth: 90.4%
SK-OV-3 ovarian
  growth: 111%
IGROV1 ovarian
  growth: 81.3%
OVCAR-3 ovarian
  growth: 89%
HS 578T breast
  growth: 71.5%
NCI/ADR-RES ovarian
  growth: 86.5%

## COc1cccc(C(=O)Nc2cccc(NC(=O)c3ccccn3)c2)c1
SK-MEL-2 melanoma
  growth: 108%
EKVX NSCLC
  growth: 94.1%
SN12C renal
  growth: 98.8%
UO-31 renal
  growth: 79.5%
TK-10 renal
  growth: 96.6%
ACHN renal
  growth: 100%
CAKI-1 renal
  growth: 99.1%
A498 renal
  growth: 93%
CCRF-CEM leukemia
  growth: 103%
MOLT-4 leukemia
  growth: 88.6%
SR leukemia
  growth: 77%
RPMI-8226 leukemia
  growth: 101%
OVCAR-8 ovarian
  growth: 104%
OVCAR-5 ovarian
  growth: 94.3%
OVCAR-4 ovarian
  growth: 96.4%
SK-OV-3 ovarian
  growth: 97.7%
IGROV1 ovarian
  growth: 101%
OVCAR-3 ovarian
  growth: 105%
HS 578T breast
  growth: 116%
NCI/ADR-RES ovarian
  growth: 96.1%

## Cc1ccc(C(=O)Nc2ccc(CN3CCN(C)CC3)c(C(F)(F)F)c2)cc1C#Cc1cnc(N)c2ccccc12
SK-MEL-2 melanoma
  growth: -26.6% (active)
EKVX NSCLC
  growth: 36%
SN12C renal
  growth: 11.3%
UO-31 renal
  growth: -34.9% (active)
TK-10 renal
  growth: 29.9%
ACHN renal
  growth: -91.8% (active)
CAKI-1 renal
  growth: -81.6% (active)
A498 renal
  growth: -32.5% (active)
CCRF-CEM leukemia
  growth: -15.7% (active)
MOLT-4 leukemia
  growth: -45.2% (active)
SR leukemia
  growth: -8.12% (active)
RPMI-8226 leukemia
  growth: -39.6% (active)
OVCAR-8 ovarian
  growth: -42.1% (active)
OVCAR-5 ovarian
  growth: 2.98% (active)
OVCAR-4 ovarian
  growth: -52% (active)
SK-OV-3 ovarian
  growth: -1.39% (active)
IGROV1 ovarian
  growth: -37.6% (active)
OVCAR-3 ovarian
  growth: -57.7% (active)
HS 578T breast
  growth: -28.1% (active)
NCI/ADR-RES ovarian
  growth: -32.8% (active)

## O=C(CN1C(=O)NC2NC(=O)NC21)N/N=C/c1cccc([N+](=O)[O-])c1 (stereo not given)
SK-MEL-2 melanoma
  growth: 113%
EKVX NSCLC
  growth: 102%
SN12C renal
  growth: 96.5%
UO-31 renal
  growth: 88.4%
TK-10 renal
  growth: 106%
ACHN renal
  growth: 104%
CAKI-1 renal
  growth: 85.8%
A498 renal
  growth: 95.8%
CCRF-CEM leukemia
  growth: 106%
MOLT-4 leukemia
  growth: 106%
SR leukemia
  growth: 110%
RPMI-8226 leukemia
  growth: 110%
OVCAR-8 ovarian
  growth: 111%
OVCAR-5 ovarian
  growth: 105%
OVCAR-4 ovarian
  growth: 105%
SK-OV-3 ovarian
  growth: 108%
IGROV1 ovarian
  growth: 103%
OVCAR-3 ovarian
  growth: 108%
HS 578T breast
  growth: 107%
NCI/ADR-RES ovarian
  growth: 101%

## CN1C(=O)N(C)C2C1NN=c1s/c(=C\c3ccccc3F)c(=O)n12 (stereo not given)
SK-MEL-2 melanoma
  growth: 42.5%
EKVX NSCLC
  growth: 48.3%
SN12C renal
  growth: 26%
UO-31 renal
  growth: 42.6%
TK-10 renal
  growth: 63.1%
ACHN renal
  growth: 36.8%
CAKI-1 renal
  growth: 31.4%
A498 renal
  growth: 1.45% (active)
CCRF-CEM leukemia
  growth: 11%
MOLT-4 leukemia
  growth: 15.8%
SR leukemia
  growth: 18.2%
RPMI-8226 leukemia
  growth: 20.7%
OVCAR-8 ovarian
  growth: 10.1%
OVCAR-5 ovarian
  growth: 25.6%
OVCAR-4 ovarian
  growth: 49%
SK-OV-3 ovarian
  growth: 33.8%
IGROV1 ovarian
  growth: 20.8%
OVCAR-3 ovarian
  growth: -3.72% (active)
HS 578T breast
  growth: 7.57% (active)
NCI/ADR-RES ovarian
  growth: -13.1% (active)
